Test results as given in ChEMBL document CHEMBL1157539, “Thousands of chemical starting points for antimalarial lead identification” (Nature, 2010).

These compounds were tested on Plasmodium falciparum (assay: GSK_TCMDC: Inhibition of Plasmodium falciparum Dd2 in whole red blood cells, using parasite LDH activity as an index of growth. Test compounds present at 2uM).
Type: functional

`O=C(O)C(F)(F)F.c1ccc(-n2ncc(CNCc3ccc(-c4ccc(-c5nc6ccccc6[nH]5)s4)cc3)n2)cc1` was tested. Which Inhibition did it give?
Its Inhibition is 46%.

`Cc1nc2c(c(C)nn2C(C)(C)C)c(C)c1CCC(=O)Nc1ccc(CN2CCCC2)cc1` was tested. Which Inhibition did it give?
Its Inhibition is 5%.

With `Cc1cc(NC(=O)NCCN2CCC(NS(=O)(=O)c3cccc(Br)c3)C2)c2ccccc2n1.O=C(O)C(F)(F)F` (stereo not given) as the compound, how does the Inhibition read?
The Inhibition was 58%.

Which Inhibition does the source give for `Nc1ncc(-c2cccc(OCc3ccccc3)c2)cc1-c1nnc2ccc(Cl)nn12` here?
Its Inhibition is 7%.

How did the Inhibition turn out when `CCOCCCn1c(=N)c(C(=O)NCc2ccc(OC)cc2)cc2c(=O)n3cccc(C)c3nc21` was run?
Its Inhibition is 46%.

Which Inhibition does the source give for `Oc1ccc(Br)cc1C(O)CNCc1ccccc1OCc1ccccc1` (stereo not given) here?
The Inhibition was 100%.

With `O=C(/C=C/c1ccc(C(F)(F)F)cc1)NCCCCCN1CCCN(C(=O)Nc2ccc(Cl)c(C(F)(F)F)c2)CC1` as the compound, how does the Inhibition read?
Its Inhibition is 31%.

Which Inhibition does the source give for `COc1ccc(N2C(N)=NC(N)=NC2(C)C)cc1.Cl` here?
The Inhibition was 29%.

For `O=S(=O)(Nc1ccc(CCN2CCC(N3CCCCC3)CC2)cc1)c1ccc(Cl)cc1`, which Inhibition is on record?
Its Inhibition is 18%.

For `Cc1cccc2nc(-c3ccc(-c4cccc(CN5CCC(C(N)=O)CC5)c4)s3)[nH]c12.O=C(O)C(F)(F)F`, which Inhibition is on record?
The Inhibition was 16%.

`Cn1cc(C(=O)Nc2cccc(-c3cccc(-c4nc5cc(F)ccc5[nH]4)c3)c2)n(C)c1=O` was tested. Which Inhibition did it give?
The Inhibition was 50%.

Which Inhibition does the source give for `O=C(Nc1ccc(-c2nc3ccccc3[nH]2)cc1)C1CCN(Cc2ccc(F)cc2)CC1` here?
The Inhibition was 91%.

For `O=C(Nc1cccc(CN2CCN(Cc3ccc(O)cc3)CC2)c1)c1cccc(C(F)(F)F)c1.O=C(O)C(F)(F)F`, which Inhibition is on record?
Its Inhibition is 15%.

Which Inhibition does the source give for `O=c1cc(NCCCNCc2cc(Br)ccc2F)[nH]c2ccccc12` here?
The Inhibition was 14%.

Which Inhibition does the source give for `CC(c1cccc(Nc2nccc(-c3c(-c4cccc(NC(=O)c5c(F)cccc5F)c4)nn4ncccc34)n2)c1)S(C)(=O)=O` (stereo not given) here?
The Inhibition was 98%.

With `COC(=O)c1cccc(OCCNC2CCN(C[C@H](O)c3ccnc4ccc(OC)cc34)CC2)c1.O=C(O)C(=O)O` as the compound, how does the Inhibition read?
The Inhibition was 96%.

With `Nc1c2c(nc3ccc(C(=O)Nc4ccc(Br)cc4)cc13)CCCC2` as the compound, how does the Inhibition read?
Its Inhibition is 99%.

For `Cl.O=C(NC1CCN(CC2(c3ccc(Cl)cc3)CCCCC2)CC1)c1cc[nH]n1`, which Inhibition is on record?
Its Inhibition is 96%.

For `COc1cc2c(cc1CCNCCCCNCCc1cc3c(cc1OC)CCCC3)CCCC2.CS(=O)(=O)O`, which Inhibition is on record?
Its Inhibition is 36%.

For `O=C(NCCCCN1CCC(c2ccc(C(F)(F)F)cc2C(F)(F)F)CC1)c1ccc(NC(=O)c2ccc(Cl)cc2)cc1`, which Inhibition is on record?
The Inhibition was 59%.

For `CC(=O)c1c[nH]c2ccc(/C=C/C(=O)NC3CCC(CCN4CCc5ccc(C#N)cc5CC4)CC3)cc12.Cl` (stereo not given), which Inhibition is on record?
The Inhibition was 98%.

`O=C(O[C@@H]1CN[C@H](C#Cc2cc3ncnc(Nc4ccc5c(cnn5Cc5cccc(F)c5)c4)c3s2)C1)N1CCCC1` was tested. Which Inhibition did it give?
The Inhibition was 56%.

For `O=C(Nc1cccc(-c2cccc(-c3nc4cc(F)ccc4[nH]3)c2)c1)c1csnn1`, which Inhibition is on record?
Its Inhibition is 29%.

How did the Inhibition turn out when `CN1CCCN(Cc2cccc(-c3ccc(CNC(=O)c4cccc(Cl)c4)c(F)c3)c2)CC1.O=C(O)C(F)(F)F` was run?
The Inhibition was 38%.

`O=S(=O)(c1cccc(Cl)c1F)N(CCC(O)(C(F)(F)F)C(F)(F)F)Cc1cccc(O)c1` was tested. Which Inhibition did it give?
The Inhibition was 86%.

`Cc1cccc(C)c1CNc1ccnc2cc(Br)ccc12.Cl` was tested. Which Inhibition did it give?
The Inhibition was 99%.

`O=C(N[C@@H](Cc1ccccc1)C(=O)NC1CCCc2ccccc21)c1ccc(O)c(-c2cccc(C(F)(F)F)c2)c1` (stereo not given in full) was tested. Which Inhibition did it give?
The Inhibition was 41%.

For `CC(C)Cc1ccc(N2CCN(CCCCNC(=O)c3ccc(NC(=O)c4ccc(Cl)c(Cl)c4)cc3)CC2)cc1`, which Inhibition is on record?
Its Inhibition is 25%.

With `O=C(Nc1ccc([N+](=O)[O-])cc1)Nc1nc2ccc(Cl)cc2s1` as the compound, how does the Inhibition read?
The Inhibition was 33%.

With `CC(C)COc1ccc(Cl)cc1Cc1ccc(-c2nc3ccc(Br)cc3[nH]2)o1.Cl` as the compound, how does the Inhibition read?
The Inhibition was 75%.

Each compound was assayed on HepG2 (assay: GSK_TCMDC: Percent inhibition of human HepG2 cell line. Test compounds present at 10uM.).
Type: functional

For `COc1ccc(-c2c(C(F)(F)F)nn(C)c2NC(=O)Nc2ccc(F)cc2F)cc1`, which Inhibition is on record?
The Inhibition was 8%.

`c1ccc(-c2csc(Nc3nc4cc5c(cc4s3)OCO5)n2)nc1` was tested. Which Inhibition did it give?
Its Inhibition is 46%.

With `CCN(CC)/C(=N/C(=N)NCc1ccc(Cl)cc1Cl)NCCCCCCN/C(=N\C(=N)NCc1ccc(Cl)cc1Cl)N(CC)CC` as the compound, how does the Inhibition read?
The Inhibition was 16%.

Which Inhibition does the source give for `CC(=O)O.Nc1nc(N)c2cc3ccc(OCc4ccccc4)cc3nc2n1` here?
The Inhibition was 78%.

With `CNCCNC(=O)C1Cc2c([nH]c3c(C)cccc23)C(c2ccc(Cl)c(Cl)c2)N1` (stereo not given) as the compound, how does the Inhibition read?
Its Inhibition is 13%.

How did the Inhibition turn out when `COc1ccc(NC(=O)CCNc2cc(C)nc(NCc3ccccc3C)n2)cc1.O=C(O)C(F)(F)F` was run?
The Inhibition was 7%.

How did the Inhibition turn out when `COc1cc(CNCCCNc2nc(=O)c3sccc3[nH]2)c2[nH]cc(Cl)c2c1.CS(=O)(=O)O` was run?
The Inhibition was 29%.

`COc1cc(C(=O)NCCCN2CCN(c3cccc(Cl)c3)CC2)ccc1-c1cc2cc(Cl)c(Cl)cc2[nH]1` was tested. Which Inhibition did it give?
The Inhibition was 35%.

Which Inhibition does the source give for `O=C(NCC1CC1)C1CCN(C(c2ccc(Cl)cc2)c2ccc(Cl)cc2)CC1` here?
The Inhibition was 3%.

With `Cc1ccc(CNC(=O)[C@H](CC(C)C)Nc2cc(C)nc(NCc3ccccc3C)n2)cc1.O=C(O)C(F)(F)F` as the compound, how does the Inhibition read?
The Inhibition was 3%.

How did the Inhibition turn out when `O=C(O)C(F)(F)F.c1ccc(-n2ncc(CNCc3ccc(-c4ccc(-c5nc6ccccc6[nH]5)s4)cc3)n2)cc1` was run?
Its Inhibition is 27%.

With `Cc1nc2c(c(C)nn2C(C)(C)C)c(C)c1CCC(=O)Nc1ccc(CN2CCCC2)cc1` as the compound, how does the Inhibition read?
The Inhibition was 1%.

Which Inhibition does the source give for `Cc1cc(NC(=O)NCCN2CCC(NS(=O)(=O)c3cccc(Br)c3)C2)c2ccccc2n1.O=C(O)C(F)(F)F` (stereo not given) here?
Its Inhibition is 0%.

How did the Inhibition turn out when `Nc1ncc(-c2cccc(OCc3ccccc3)c2)cc1-c1nnc2ccc(Cl)nn12` was run?
Its Inhibition is 0%.

Which Inhibition does the source give for `CCOCCCn1c(=N)c(C(=O)NCc2ccc(OC)cc2)cc2c(=O)n3cccc(C)c3nc21` here?
Its Inhibition is 24%.

With `Oc1ccc(Br)cc1C(O)CNCc1ccccc1OCc1ccccc1` (stereo not given) as the compound, how does the Inhibition read?
Its Inhibition is 25%.

`O=C(/C=C/c1ccc(C(F)(F)F)cc1)NCCCCCN1CCCN(C(=O)Nc2ccc(Cl)c(C(F)(F)F)c2)CC1` was tested. Which Inhibition did it give?
The Inhibition was 64%.

Which Inhibition does the source give for `COc1ccc(N2C(N)=NC(N)=NC2(C)C)cc1.Cl` here?
The Inhibition was 0%.

How did the Inhibition turn out when `O=S(=O)(Nc1ccc(CCN2CCC(N3CCCCC3)CC2)cc1)c1ccc(Cl)cc1` was run?
The Inhibition was 23%.

`Cc1cccc2nc(-c3ccc(-c4cccc(CN5CCC(C(N)=O)CC5)c4)s3)[nH]c12.O=C(O)C(F)(F)F` was tested. Which Inhibition did it give?
The Inhibition was 1%.

Which Inhibition does the source give for `Cn1cc(C(=O)Nc2cccc(-c3cccc(-c4nc5cc(F)ccc5[nH]4)c3)c2)n(C)c1=O` here?
Its Inhibition is 15%.

`O=C(Nc1ccc(-c2nc3ccccc3[nH]2)cc1)C1CCN(Cc2ccc(F)cc2)CC1` was tested. Which Inhibition did it give?
Its Inhibition is 13%.

For `O=C(Nc1cccc(CN2CCN(Cc3ccc(O)cc3)CC2)c1)c1cccc(C(F)(F)F)c1.O=C(O)C(F)(F)F`, which Inhibition is on record?
Its Inhibition is 21%.

How did the Inhibition turn out when `O=c1cc(NCCCNCc2cc(Br)ccc2F)[nH]c2ccccc12` was run?
Its Inhibition is 0%.

With `CC(c1cccc(Nc2nccc(-c3c(-c4cccc(NC(=O)c5c(F)cccc5F)c4)nn4ncccc34)n2)c1)S(C)(=O)=O` (stereo not given) as the compound, how does the Inhibition read?
Its Inhibition is 79%.

For `COC(=O)c1cccc(OCCNC2CCN(C[C@H](O)c3ccnc4ccc(OC)cc34)CC2)c1.O=C(O)C(=O)O`, which Inhibition is on record?
Its Inhibition is 0%.

`Nc1c2c(nc3ccc(C(=O)Nc4ccc(Br)cc4)cc13)CCCC2` was tested. Which Inhibition did it give?
The Inhibition was 40%.

Which Inhibition does the source give for `Cl.O=C(NC1CCN(CC2(c3ccc(Cl)cc3)CCCCC2)CC1)c1cc[nH]n1` here?
Its Inhibition is 0%.

Which Inhibition does the source give for `COc1cc2c(cc1CCNCCCCNCCc1cc3c(cc1OC)CCCC3)CCCC2.CS(=O)(=O)O` here?
The Inhibition was 100%.

How did the Inhibition turn out when `O=C(NCCCCN1CCC(c2ccc(C(F)(F)F)cc2C(F)(F)F)CC1)c1ccc(NC(=O)c2ccc(Cl)cc2)cc1` was run?
Its Inhibition is 4%.

Which Inhibition does the source give for `CC(=O)c1c[nH]c2ccc(/C=C/C(=O)NC3CCC(CCN4CCc5ccc(C#N)cc5CC4)CC3)cc12.Cl` (stereo not given) here?
Its Inhibition is 11%.

With `O=C(O[C@@H]1CN[C@H](C#Cc2cc3ncnc(Nc4ccc5c(cnn5Cc5cccc(F)c5)c4)c3s2)C1)N1CCCC1` as the compound, how does the Inhibition read?
The Inhibition was 9%.

`O=C(Nc1cccc(-c2cccc(-c3nc4cc(F)ccc4[nH]3)c2)c1)c1csnn1` was tested. Which Inhibition did it give?
The Inhibition was 23%.

Which Inhibition does the source give for `CN1CCCN(Cc2cccc(-c3ccc(CNC(=O)c4cccc(Cl)c4)c(F)c3)c2)CC1.O=C(O)C(F)(F)F` here?
The Inhibition was 56%.

With `O=S(=O)(c1cccc(Cl)c1F)N(CCC(O)(C(F)(F)F)C(F)(F)F)Cc1cccc(O)c1` as the compound, how does the Inhibition read?
Its Inhibition is 0%.

`Cc1cccc(C)c1CNc1ccnc2cc(Br)ccc12.Cl` was tested. Which Inhibition did it give?
The Inhibition was 24%.

With `O=C(N[C@@H](Cc1ccccc1)C(=O)NC1CCCc2ccccc21)c1ccc(O)c(-c2cccc(C(F)(F)F)c2)c1` (stereo not given in full) as the compound, how does the Inhibition read?
Its Inhibition is 0%.

Which Inhibition does the source give for `CC(C)Cc1ccc(N2CCN(CCCCNC(=O)c3ccc(NC(=O)c4ccc(Cl)c(Cl)c4)cc3)CC2)cc1` here?
Its Inhibition is 21%.

How did the Inhibition turn out when `O=C(Nc1ccc([N+](=O)[O-])cc1)Nc1nc2ccc(Cl)cc2s1` was run?
The Inhibition was 63%.

`CC(C)COc1ccc(Cl)cc1Cc1ccc(-c2nc3ccc(Br)cc3[nH]2)o1.Cl` was tested. Which Inhibition did it give?
The Inhibition was 19%.
